High-throughput results deposited in PubChem BioAssay by Buhrlage Lab, Dana-Farber Cancer Institute and Novartis Institutes for BioMedical Research (Cambridge, Mass).
OTUD3 inh = inhibitors of human OTUD3 deubiquitinase | OTU domain-containing protein 3 (Homo sapiens), Q5T2D3 | AID 1645858, 2021 | inhibition, % at 25 µM | 47,000 tested, 0.7% active | purified OTUD3, Ub-rhodamine fluorescence, 2 h
USP8 block = inhibitors of human USP8 deubiquitinase; Ubiquitin carboxyl-terminal hydrolase 8 (Homo sapiens), P40818; purified USP8, Ub-rhodamine cleavage fluorescence, 30 min; inhibition, % at 20 µM; 47,000 tested, 4.2% active
USP28 block = inhibitors of human USP28 deubiquitinase; Ubiquitin carboxyl-terminal hydrolase 28 (Homo sapiens), Q96RU2; purified USP28, Ub-rhodamine cleavage fluorescence, 30 min; inhibition, % at 25 µM; 47,000 tested, 3% active; AID 1645857, 2021
USP30 inh = inhibitors of human USP30 deubiquitinase; purified USP30, Ub-rhodamine cleavage fluorescence; inhibition, % at 25 µM; 47,000 tested, 5.3% active; AID 1645860, 2021
Target sequence (Q70CQ3 whole entry, looked up): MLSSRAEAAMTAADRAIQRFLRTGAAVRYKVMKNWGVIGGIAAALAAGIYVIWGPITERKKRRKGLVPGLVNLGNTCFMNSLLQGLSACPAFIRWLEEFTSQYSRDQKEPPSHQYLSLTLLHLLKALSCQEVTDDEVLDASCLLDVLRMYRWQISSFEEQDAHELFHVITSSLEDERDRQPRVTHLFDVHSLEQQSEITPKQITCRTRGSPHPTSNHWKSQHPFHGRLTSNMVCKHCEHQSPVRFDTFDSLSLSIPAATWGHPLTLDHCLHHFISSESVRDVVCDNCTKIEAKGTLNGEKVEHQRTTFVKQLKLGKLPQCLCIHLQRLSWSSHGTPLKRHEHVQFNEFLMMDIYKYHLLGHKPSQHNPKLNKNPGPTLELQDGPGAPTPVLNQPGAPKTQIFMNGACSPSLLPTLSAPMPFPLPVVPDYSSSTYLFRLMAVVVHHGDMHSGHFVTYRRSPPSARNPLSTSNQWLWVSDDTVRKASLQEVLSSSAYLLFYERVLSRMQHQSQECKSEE
USP17 inh = inhibitors of human USP17 deubiquitinase | purified USP17, Ub-rhodamine cleavage fluorescence, 3 h | inhibition, % at 50 µM | 47,000 tested, 6.5% active | AID 1645855, 2021
The depositor's hits bear a star; i = inactive; / = no result shown. Compounds with a hit are over-represented: about 13% of the library has one in this group of screens. No stated cut-off is given here; in the data, active means inhibition above about 30%; inactive means the rest.

SMILES	OTUD3 inh	USP8 block	USP28 block	USP30 inh	USP17 inh
COc1ccc(-c2cc3c(=O)n(CC(=O)Nc4ccc(Cl)cc4)ccn3n2)cc1	15	10	11	19	19
CCOC(=O)c1cc2c(ccn2C)n1CC(=O)N(C1CCCCC1)C1CCCCC1	-175	-34	-185	i	-131
CCOc1ccc(-n2c(SCC(=O)Nc3ccc(C)cc3)nnc2-c2c[nH]c3ccccc23)cc1	12	97*	18	56*	63*
Cc1ccc(CCNC(=O)c2cc(Nc3ccccc3C)nc3ccccc23)cc1	-9	-3	3	-10	-5
CC(CNC(=O)Cc1cccc(F)c1)N(C)c1ccccc1 (configuration not stated)	3	-1	3	6	0
CCn1c(=O)c2sccc2n2c(CCC(=O)NC3CCCCCC3)nnc12	18	17	11	29	13
Cc1cc(=O)oc2cc(OC(=O)C3CCN(C(=O)c4ccc(Cl)cc4)CC3)ccc12	4	16	5	50*	8
CN1C(=O)CCCC12CCCN(C(=O)c1ccc(C(F)(F)F)cc1)C2 (configuration not stated)	6	-63	-9	2	-14
COc1ccc2occ(-c3ccc4c(c3)OCCO4)c(=O)c2c1	16	13	9	33*	16
COc1ccccc1CC(=O)N1CCC(c2[nH]nc3nccnc23)CC1	0	-17	-2	5	-5
Cc1ccccc1-n1nc2c(c1NC(=O)c1cccs1)CS(=O)(=O)C2	-8	-24	-19	-18	-12
Cc1scc2nc(C(=O)Nc3ccc4c(c3)OCO4)nc(N3CCOCC3)c12	-128	20	32*	19	23
N[C@@H]1C[C@@H](Oc2ccccc2)[C@H](O)[C@H]1N1CCCCC1	0	-2	/	/	-16
COc1ccc2c(c1)nc(C(F)(F)F)n2C1CCN(C(=O)c2cccn2C)CC1	2	9	13	16	13
Cc1c(C(=O)C(=O)N2CC(C)CC(C)C2)c2ccccc2n1C (configuration not stated)	-3	-5	-4	-3	-8
O=c1c2ccc(F)cc2ncn1Cc1csc(-c2ccccc2)n1	-22	-13	47*	-118	30
O=C(Cc1ccc(Cl)c(Cl)c1)OCC(=O)N1CCCc2ccccc21	15	10	16	24	22
COc1ccccc1C(=O)Nc1cc(-c2cccnc2)no1	16	17	18	18	15
O=C(Cc1nnc2cc(-c3nc(C4CC4)no3)ccn12)Nc1ccccc1	-8	27	-14	-81	1
COc1ccc(OC)c(C2CCCN2CC(=O)NC2CCCCC2)c1 (configuration not stated)	2	2	0	-10	-1
COc1ccc(CN2CC[C@@H]3[C@H]2C(=O)NC[C@H](CCC(=O)NCc2cccnc2)N3C)cc1	25	63*	34*	38*	-30
COc1ccccc1Nc1cc(C)nc2nc(-c3ccco3)nn12	-27	-22	-4	-32	41*
O=C(c1c(F)cccc1F)N1CCCC(c2[nH]nc3nccnc23)C1 (configuration not stated)	-1	30*	0	-2	6
O=C(CCc1nnc2ccc(N3CCCC3)nn12)N1CC=C(c2ccccc2)CC1	4	0	8	13	2
CCn1c(CN2CCN(Cc3ccccc3)CC2)nc2ccccc21	-12	-168	-22	-77	-41
SMILES	OTUD3 inh	USP8 block	USP28 block	USP30 inh	USP17 inh
COc1cc(=O)c(C(=O)Nc2ccccc2)nn1-c1cccc(F)c1	-2	-9	-7	9	-4
CC(C)(C)c1ccc(CN2CCN(c3ccc4c(c3)CCC4)C2=O)cc1	27	28	13	27	16
CC(C)CCn1c(=O)c2ccccc2n2c(CCC(=O)NCc3ccc4c(c3)OCO4)nnc12	20	26	7	3	22
COc1ccc(S(=O)(=O)Nc2ccc3nn(C)cc3c2)cc1	-18	77*	-13	-63	34*
COc1ccc2c(c1)c(=O)c(S(=O)(=O)c1ccccc1)cn2Cc1cccc(C)c1	5	5	23	32*	14
Cc1ccc(Oc2ccccc2NC(=O)CSc2nc(N)nc(N)n2)cc1	-14	0	-7	-108	43*
CCn1c(C2CCN(C(=O)c3ccc(F)cc3)C2)nc2cccnc21 (configuration not stated)	-23	-16	-28	-71	-40
O=C(NC1CC1)c1nc(-c2cn(-c3ccc(Cl)cc3)nn2)no1	2	40*	11	19	18
CCOc1ccc(NC(=O)c2cc(-c3ccccc3)c(N3CCOCC3)s2)cc1	19	0	5	13	53*
O=C(NCC1CC1)C1CCN(c2cnc(N3CCCCCC3)nc2)CC1	0	-10	/	/	-27
COc1ccnc2c1c(=O)n(CC(=O)NC1CCCC1)c(=O)n2C	-4	0	-5	5	10
COc1ccc(Cn2nc(-c3ccccc3)cc2-c2ccccc2O)cc1	23	14	21	43*	12
CC1(C)CC(=O)C2(Cc3cc([N+](=O)[O-])ccc3N3CCCC32)C(=O)C1 (configuration not stated)	-11	-9	-8	-22	36*
O=C(/C=C\c1ccc2c(c1)OCO2)Nc1c2c(nn1-c1ccc(Cl)cc1)CS(=O)(=O)C2	39*	23	36*	47*	57*
O=C1Cc2cc(S(=O)(=O)N3CCC([C@@H]4NC(=O)N[C@H]5OCCC[C@H]54)CC3)ccc2N1	7	43*	2	-72	3
Cc1ccc(-c2nnc(NC(=O)C3CCCCC3)o2)c(C)c1	3	0	4	6	38*
COc1ccc(CCn2c(=O)n(C)c3ncncc32)cc1	9	14	10	25	10
O=C(Nc1ccccc1O)c1cc(F)ccc1-n1cnnn1	-2	-58	0	2	-5
Cc1ccc(C)c(NC(=O)Cn2c3ncccc3c(=O)n2-c2ccccc2)c1	13	-4	5	45*	/
NC(=O)c1nnn(-c2ccc(NC(=O)c3ccc(F)c(F)c3)cc2)n1	-1	6	0	0	64*
CC(=O)c1cc(-c2ccc(F)cc2)n(CC(=O)Nc2cccc(C)c2C)c1C	35*	41*	22	73*	52*
O=C(OCC(=O)N1CCC(Cc2ccccc2)CC1)c1ccc2c(c1)S(=O)(=O)N=C1CCCCCN12	7	9	21	49*	2
CCOC(=O)C1(Cc2cc(-c3ccc(F)cc3)no2)CCCN(C(=O)C2CC2)C1 (configuration not stated)	5	15	9	13	6
